Drawing on PubChem BioAssay (EPA / NIEHS), this text covers outcome and AC50 for four compounds.

Test [1] in a line: CEETOX_H295R_PROG: CeeTox H295R High-throughput Steroidogenesis Assay for Progesterone (PROG) (AID 2283442).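 For AC50: human H295R adrenal cells primed with 10 µM forskolin before dosing; progesterone secreted into medium by H295R cells measured by HPLC-MS/MS.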 Particulars: actives raise or lower the signal. The procedure, abridged: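 Steps: seed H295R cells and let them adhere overnight; prime 48 h with 10 uM forskolin; dose with compound in DMSO at 0.1% final for 48 h; extract medium steroids with MTBE; measure progesterone by LC-MS/MS. MTT viability was run in the same wells.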

Read-out in test [2]: Tumor necrosis factor receptor superfamily member 6 (Homo sapiens) (UniProt P25445)
Description: LTEA_HepaRG_FAS: Life Technologies and Expression Analysis (LTEA) Assay for Fas cell surface death receptor (FAS) using HepaRG (AID 2283447). Particulars: mRNA level, 48 h; actives raise or lower the signal. The procedure, abridged:
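Differentiated HepaRG cells in serum-free induction medium were exposed 48 h to 8 half-log concentrations up to 100 uM in 0.5% DMSO, in duplicate. FAS mRNA was measured by qRT-PCR normalised to ACTB, GAPDH and POLR2A; bidirectional fit versus DMSO.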

Read-out in test [3]: Fatty acid synthase (Homo sapiens) (UniProt P49327)
The experiment in a line: LTEA_HepaRG_FASN: Life Technologies and Expression Analysis (LTEA) Assay for Fatty Acid Synthase (FASN) using HepaRG (AID 2283448).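 For AC50: differentiated human HepaRG liver cells in serum-free induction medium.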 Conditions: mRNA level, 48 h; actives raise or lower the signal. The procedure, abridged:
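HepaRG, 48 h exposure, 8-pt half-log series top 100 uM, 0.5% DMSO vehicle, duplicates. Readout: FASN transcript by Fluidigm qRT-PCR; housekeeping-normalized; bidirectional curve fit vs DMSO baseline.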

Read-out in test [4]: Cyclin D2 (CCND2), CCND2 (gene 894)
The experiment in a line: LTEA_HepaRG_CCND2: Life Technologies and Expression Analysis (LTEA) Assay for Cyclin D2 (CCND2) using HepaRG (AID 2283449).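 Note: CCND2 transcript measured by TaqMan qRT-PCR and normalised to three housekeeping genes.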 Particulars: mRNA level, 48 h; actives raise or lower the signal. The procedure, abridged: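 HepaRG, 48 h dosing, 8-pt half-log curve from 100 uM, 0.5% DMSO; duplicate wells. Readout: CCND2 transcript by microfluidic qRT-PCR, housekeeping-normalised; bidirectional fit vs DMSO baseline.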

Read-out in test [5]: Cyclin Dependent Kinase Inhibitor 1A (CDKN1A), CDKN1A (gene 1026)
Description: LTEA_HepaRG_CDKN1A: Life Technologies and Expression Analysis (LTEA) Assay for Cyclin Dependent Kinase Inhibitor 1A (CDKN1A) using HepaRG (AID 2283450). Particulars: mRNA level, 48 h; actives raise or lower the signal. The procedure, abridged:
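Read-out is CDKN1A mRNA by TaqMan qRT-PCR, normalized to three housekeeping genes and fitted in both directions against the DMSO baseline. Human HepaRG cells were treated 48 h with test chemicals up to 100 uM in half-log steps, 0.5% DMSO.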

Read-out in test [6]: Cyclin D1 (CCND1), CCND1 (gene 595)
Description: LTEA_HepaRG_CCND1: Life Technologies and Expression Analysis (LTEA) Assay for Cyclin D1 (CCND1) using HepaRG (AID 2283451).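 For AC50: differentiated human HepaRG liver cells in serum-free induction medium.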 Particulars: mRNA level, 48 h; actives raise or lower the signal. In a few lines: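 HepaRG plated 48 h, medium switched to serum-free induction medium, chemicals added in duplicate (top 100 uM, half-log steps, 0.5% DMSO) for 48 h, cells lysed, RNA measured by TaqMan qRT-PCR.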

Read-out in test [7]: catalase (CAT), CAT (gene 847)
The experiment in a line: LTEA_HepaRG_CAT: Life Technologies and Expression Analysis (LTEA) Assay for catalase (CAT) using HepaRG (AID 2283452). Particulars: mRNA level, 48 h; actives raise or lower the signal. The procedure, abridged: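 HepaRG cells in serum-free induction medium, 0.5% DMSO vehicle, exposed 48 h in duplicate over 8 half-log concentrations from 100 uM. CAT mRNA measured by qRT-PCR, normalized to ACTB, GAPDH, POLR2A; bidirectional fit versus DMSO.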

Read-out in test [8]: flavin-containing dimethylaniline monooxygenases 3 (FMO3), FMO3 (gene 2328)
The experiment in a line: LTEA_HepaRG_FMO3: Life Technologies and Expression Analysis (LTEA) Assay for flavin-containing dimethylaniline monooxygenases 3 (FMO3) using HepaRG (AID 2283453). Conditions: mRNA level, 48 h; actives raise or lower the signal. The procedure, abridged:
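Eight-point concentration-response in serum-free HepaRG cultures (top 100 uM, 0.5% DMSO, 48 h). Read-out: FMO3 mRNA level normalized to three endogenous control genes, fitted bidirectionally versus vehicle.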

Read-out in test [9]: Cytochrome P450 (CYP1A1), CYP1A1 (gene 1543)
The experiment in a line: LTEA_HepaRG_CYP1A1: Life Technologies and Expression Analysis (LTEA) Assay for Cytochrome P450 (CYP1A1) using HepaRG (AID 2283454). Particulars: mRNA level, 48 h; actives raise or lower the signal. The procedure, abridged: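 HepaRG, 48 h post-plating switched to serum-free induction medium; 8-pt conc-response (top 100 uM, half-log, 0.5% DMSO), duplicates, 48 h. Lysis in RLT, TaqMan qRT-PCR for CYP1A1; gain or loss vs DMSO.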

Read-out in test [10]: CFLAR gene, CFLAR (gene 8837)
Description: LTEA_HepaRG_CFLAR: Life Technologies and Expression Analysis (LTEA) Assay for CFLAR gene using HepaRG (AID 2283455). Particulars: mRNA level, 48 h; actives raise or lower the signal. The procedure, abridged: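 qRT-PCR read-out (Fluidigm/TaqMan) of CFLAR mRNA, normalized to three housekeeping genes, in differentiated human HepaRG cells after 48 h chemical exposure; 8-point half-log series from 100 uM in 0.5% DMSO; bidirectional curve fitting versus DMSO.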

Read-out in test [11]: growth arrest and DNA damage 45 (GADD45A), GADD45A (gene 1647)
The experiment in a line: LTEA_HepaRG_GADD45A: Life Technologies and Expression Analysis (LTEA) Assay for growth arrest and DNA damage 45 (GADD45A) using HepaRG (AID 2283458). Particulars: mRNA level, 48 h; actives raise or lower the signal. In a few lines: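 HepaRG, 48 h exposure, 8 conc. (top 100 uM, half-log steps), 0.5% DMSO vehicle, duplicates. Read-out: qRT-PCR mRNA level, housekeeping-normalized (ACTB/GAPDH/POLR2A). Curves fit bidirectionally vs DMSO baseline.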

Read-out in test [12]: Forkhead box O3 (FOXO3), FOXO3 (gene 2309)
The experiment in a line: LTEA_HepaRG_FOXO3: Life Technologies and Expression Analysis (LTEA) Assay for Forkhead box O3 (FOXO3) using HepaRG (AID 2283459). Particulars: mRNA level, 48 h; actives raise or lower the signal. The procedure, abridged: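 qRT-PCR readout of FOXO3 transcript, normalized to three housekeeping genes (ACTB, GAPDH, POLR2A); gain or loss fitted against 0.5% DMSO vehicle. HepaRG cells, 48 h chemical exposure, 8-point half-log series, top 100 uM.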

Read-out in test [13]: ABC Transporter (ABCB1), ABCB1 (gene 5243)
Description: LTEA_HepaRG_ABCB1: Life Technologies and Expression Analysis (LTEA) Assay for ABC Transporter (ABCB1) using HepaRG (AID 2283460). Conditions: mRNA level, 48 h; actives raise or lower the signal. In a few lines: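 HepaRG, 48 h exposure, 8-pt half-log series from 100 uM, 0.5% DMSO vehicle, duplicates. Readout: ABCB1 transcript by Fluidigm TaqMan qRT-PCR, housekeeping-normalized; bidirectional curve fit vs DMSO baseline.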

Read-out in test [14]: growth arrest and DNA damage 45 (GADD45B), GADD45B (gene 4616)
Description: LTEA_HepaRG_GADD45B: Life Technologies and Expression Analysis (LTEA) Assay for growth arrest and DNA damage 45 (GADD45B) using HepaRG (AID 2283461). Conditions: mRNA level, 48 h; actives raise or lower the signal. The procedure, abridged:
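HepaRG, ~100,000 cells/well, 48 h plating; serum-free induction medium; cpd 100 uM top, half-log x8, 0.5% DMSO, duplicate, 48 h; lysis in RLT, RNA isolation, qRT-PCR; norm ACTB/GAPDH/POLR2A; bidirectional fit vs DMSO.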

Read-out in test [15]: ABC Transporter (ABCC3), ABCC3 (gene 8714)
The experiment in a line: LTEA_HepaRG_ABCC3: Life Technologies and Expression Analysis (LTEA) Assay for ABC Transporter (ABCC3) using HepaRG (AID 2283462). Particulars: mRNA level, 48 h; actives raise or lower the signal. In a few lines:
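Human HepaRG, 48 h dosing, 8-pt half-log series from 100 uM, 0.5% DMSO vehicle, duplicates. ABCC3 mRNA by TaqMan qRT-PCR, housekeeping-normalized; bidirectional curve fit vs DMSO.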

Read-out in test [16]: ABC Transporter (ABCB11), ABCB11 (gene 8647)
Description: LTEA_HepaRG_ABCB11: Life Technologies and Expression Analysis (LTEA) Assay for ABC Transporter (ABCB11) using HepaRG (AID 2283463). Conditions: mRNA level, 48 h; actives raise or lower the signal. In a few lines: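 HepaRG, 48 h exposure, 8-pt half-log CRC top 100 uM, 0.5% DMSO vehicle, duplicates. Readout: TaqMan qRT-PCR of ABCB11 mRNA, housekeeping-normalized (ACTB/GAPDH/POLR2A). Bidirectional fit vs DMSO baseline.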

Read-out in test [17]: Broad substrate specificity ATP-binding cassette transporter ABCG2 (Homo sapiens) (UniProt Q9UNQ0)
The experiment in a line: LTEA_HepaRG_ABCG2: Life Technologies and Expression Analysis (LTEA) Assay for ABC Transporter (ABCG2) using HepaRG (AID 2283465). Conditions: mRNA level, 48 h; actives raise or lower the signal. In a few lines: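 HepaRG, 48 h exposure, 8-pt half-log series from 100 uM, 0.5% DMSO vehicle, duplicates. Readout: ABCG2 transcript by qRT-PCR (Fluidigm array), housekeeping-normalized; bidirectional curve fit relative to DMSO baseline.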

Read-out in test [18]: Forkhead box O1 (FOXO1), FOXO1 (gene 2308)
Description: LTEA_HepaRG_FOXO1: Life Technologies and Expression Analysis (LTEA) Assay for Forkhead box O1 (FOXO1) using HepaRG (AID 2283456). Conditions: mRNA level, 48 h; actives raise or lower the signal. The procedure, abridged: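 HepaRG, 48 h exposure, 8-pt half-log series from 100 uM in 0.5% DMSO, duplicates; Fluidigm qRT-PCR mRNA, housekeeping-normalised; bidirectional fit vs DMSO baseline.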

Read-out in test [19]: ABC Transporter (ABCC2), ABCC2 (gene 1244)
Description: LTEA_HepaRG_ABCC2: Life Technologies and Expression Analysis (LTEA) Assay for ABC Transporter (ABCC2) using HepaRG (AID 2283464). Conditions: mRNA level, 48 h; actives raise or lower the signal. In a few lines: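 HepaRG, 48 h post-plating; serum-free induction medium; cpd 8-pt, 100 uM top, half-log, 0.5% DMSO, duplicate, 48 h. Readout: ABCC2 mRNA by qRT-PCR, norm. ACTB/GAPDH/POLR2A. Bidirectional fit vs DMSO baseline.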

Molecules are shown by their SMILES. The source made the active and inactive calls. Rule for the calls: active = hit-call score of the fitted dose curve at least 0.9, where 1 is the maximum; inactive = score below 0.9.

Broad substrate specificity ATP-binding cassette transporter ABCG2 (Homo sapiens), sequence (Q9UNQ0 whole entry, looked up): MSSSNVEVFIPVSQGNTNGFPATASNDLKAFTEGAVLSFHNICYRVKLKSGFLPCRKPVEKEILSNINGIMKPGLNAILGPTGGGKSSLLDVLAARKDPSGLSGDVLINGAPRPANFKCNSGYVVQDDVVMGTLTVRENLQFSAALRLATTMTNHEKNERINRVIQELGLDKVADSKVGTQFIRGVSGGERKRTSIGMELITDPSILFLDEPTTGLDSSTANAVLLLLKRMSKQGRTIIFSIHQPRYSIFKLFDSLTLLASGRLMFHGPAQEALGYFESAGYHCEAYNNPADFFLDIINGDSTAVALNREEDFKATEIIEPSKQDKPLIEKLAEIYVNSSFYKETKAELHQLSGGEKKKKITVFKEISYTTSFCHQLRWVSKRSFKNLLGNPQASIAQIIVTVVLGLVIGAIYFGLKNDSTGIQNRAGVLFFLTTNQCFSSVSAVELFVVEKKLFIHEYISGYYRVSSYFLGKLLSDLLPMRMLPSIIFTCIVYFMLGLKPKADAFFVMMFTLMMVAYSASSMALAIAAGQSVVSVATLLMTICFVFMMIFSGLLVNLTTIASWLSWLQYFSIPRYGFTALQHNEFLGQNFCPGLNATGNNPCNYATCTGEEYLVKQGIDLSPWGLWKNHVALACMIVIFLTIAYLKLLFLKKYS
Fatty acid synthase (Homo sapiens), sequence (P49327 whole entry, looked up): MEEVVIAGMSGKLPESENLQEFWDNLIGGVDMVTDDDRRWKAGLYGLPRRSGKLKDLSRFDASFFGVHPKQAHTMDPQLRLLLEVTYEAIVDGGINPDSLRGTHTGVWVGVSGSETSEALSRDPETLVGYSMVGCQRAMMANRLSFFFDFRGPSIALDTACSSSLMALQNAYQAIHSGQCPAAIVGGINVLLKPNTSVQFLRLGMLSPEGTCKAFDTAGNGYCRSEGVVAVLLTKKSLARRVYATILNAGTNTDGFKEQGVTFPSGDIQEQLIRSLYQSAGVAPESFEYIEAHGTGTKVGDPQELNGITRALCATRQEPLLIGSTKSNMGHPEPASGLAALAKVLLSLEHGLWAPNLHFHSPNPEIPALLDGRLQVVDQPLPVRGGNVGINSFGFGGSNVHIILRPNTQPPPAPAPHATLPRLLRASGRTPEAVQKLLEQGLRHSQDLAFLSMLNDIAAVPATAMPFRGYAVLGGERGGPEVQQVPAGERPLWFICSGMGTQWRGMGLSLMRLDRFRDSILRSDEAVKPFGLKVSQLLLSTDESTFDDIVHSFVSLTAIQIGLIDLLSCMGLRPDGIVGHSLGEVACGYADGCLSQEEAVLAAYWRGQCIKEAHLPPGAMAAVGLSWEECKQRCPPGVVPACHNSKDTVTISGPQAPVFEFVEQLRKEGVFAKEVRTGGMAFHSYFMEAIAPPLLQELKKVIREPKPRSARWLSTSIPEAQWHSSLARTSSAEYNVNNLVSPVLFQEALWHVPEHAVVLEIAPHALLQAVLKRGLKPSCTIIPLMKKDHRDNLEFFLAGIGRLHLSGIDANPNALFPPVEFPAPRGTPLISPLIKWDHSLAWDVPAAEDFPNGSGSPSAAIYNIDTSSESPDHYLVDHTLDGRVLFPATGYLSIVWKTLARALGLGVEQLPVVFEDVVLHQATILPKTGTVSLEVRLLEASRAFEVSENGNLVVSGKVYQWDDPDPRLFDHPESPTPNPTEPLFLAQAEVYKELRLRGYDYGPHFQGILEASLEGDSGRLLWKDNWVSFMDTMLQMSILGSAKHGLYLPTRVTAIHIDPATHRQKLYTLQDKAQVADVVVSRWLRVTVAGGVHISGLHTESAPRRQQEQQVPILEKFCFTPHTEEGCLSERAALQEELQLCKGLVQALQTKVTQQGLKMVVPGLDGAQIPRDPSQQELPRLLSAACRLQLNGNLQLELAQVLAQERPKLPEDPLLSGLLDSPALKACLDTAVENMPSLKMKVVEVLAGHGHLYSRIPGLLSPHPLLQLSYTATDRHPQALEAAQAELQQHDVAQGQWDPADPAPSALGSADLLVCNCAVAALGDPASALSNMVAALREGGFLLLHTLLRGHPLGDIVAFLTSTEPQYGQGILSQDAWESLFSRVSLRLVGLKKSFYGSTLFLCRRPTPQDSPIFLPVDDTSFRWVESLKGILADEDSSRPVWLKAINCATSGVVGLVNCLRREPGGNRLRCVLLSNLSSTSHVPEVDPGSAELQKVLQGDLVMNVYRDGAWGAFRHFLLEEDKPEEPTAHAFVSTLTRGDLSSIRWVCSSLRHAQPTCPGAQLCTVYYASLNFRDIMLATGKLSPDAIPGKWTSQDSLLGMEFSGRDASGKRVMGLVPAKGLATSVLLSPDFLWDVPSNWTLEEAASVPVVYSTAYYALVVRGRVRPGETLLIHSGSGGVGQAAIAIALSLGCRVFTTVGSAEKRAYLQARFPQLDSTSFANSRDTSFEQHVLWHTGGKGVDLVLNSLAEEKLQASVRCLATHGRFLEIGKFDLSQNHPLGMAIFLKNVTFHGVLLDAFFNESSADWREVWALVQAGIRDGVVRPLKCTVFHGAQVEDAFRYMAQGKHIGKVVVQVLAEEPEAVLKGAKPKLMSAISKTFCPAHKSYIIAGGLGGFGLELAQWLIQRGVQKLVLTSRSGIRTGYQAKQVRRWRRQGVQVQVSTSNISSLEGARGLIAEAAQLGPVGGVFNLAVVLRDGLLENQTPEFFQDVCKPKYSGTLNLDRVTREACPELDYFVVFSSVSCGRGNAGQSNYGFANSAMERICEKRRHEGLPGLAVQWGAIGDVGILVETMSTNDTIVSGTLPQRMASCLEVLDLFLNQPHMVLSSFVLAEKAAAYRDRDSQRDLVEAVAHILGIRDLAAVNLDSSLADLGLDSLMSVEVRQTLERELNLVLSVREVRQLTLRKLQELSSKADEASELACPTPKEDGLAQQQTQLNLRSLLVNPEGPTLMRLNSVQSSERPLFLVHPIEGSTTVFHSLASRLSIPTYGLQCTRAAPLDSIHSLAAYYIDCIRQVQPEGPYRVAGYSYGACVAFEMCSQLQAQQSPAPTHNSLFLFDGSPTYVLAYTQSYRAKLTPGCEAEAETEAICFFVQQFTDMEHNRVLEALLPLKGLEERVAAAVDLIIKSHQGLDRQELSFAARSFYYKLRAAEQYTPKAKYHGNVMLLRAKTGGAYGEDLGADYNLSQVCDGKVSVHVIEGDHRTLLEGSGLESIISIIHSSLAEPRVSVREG

Turning to `Nc1cnn(-c2ccccc2)c(=O)c1Cl`, the result in test [1], in [2], in [3], in [4], in test [5] and in [6] was inactive. In addition, the result in [7], in test [8], in test [10], in test [11], in test [12] and in [13] was inactive. The compound was called inactive in test [14], in test [15], in [16] and in test [17]. The AC50 in test [9] is 71.7 µM (active).
As to `CC(C)(C)C(=O)C(Oc1ccc(Cl)cc1)n1cncn1` (stereo not drawn), the AC50 in test [1] was 3.12 µM (active); in test [3], 50 µM (active); in [9], 37 µM (active); in test [13], 7.7 µM (active). The compound was classed as inactive in test [2], in [4], in [5], in [6], in [7] and in [8]. Further, the outcome in [10], in test [18], in [11], in [12], in test [14] and in [15] was inactive. For the same compound, the call in test [16] and in test [17] was inactive.
In the case of `CCOc1nc(C(Cl)(Cl)Cl)ns1`, the result in test [1], in test [3], in test [5], in test [7] and in test [15] was inactive. Further, the AC50 in test [4] was 1.11 µM (active); in test [6] it was 1.18 µM (active); in test [9], 1.44 µM (active); in test [11], 1.49 µM (active); in test [12] it was 0.967 µM (active); in [13] it was 1.05 µM (active). Besides, the values for the half-maximal activity concentration (AC50) in test [16] and in test [17] were 1.08 µM (active) and 1.29 µM (active), respectively.
For `CCC(C)n1c(=O)[nH]c(C)c(Br)c1=O` (stereo not drawn), the result in test [1], in test [2], in [4], in test [5], in test [11] and in [15] was inactive. Besides, the compound was called inactive in test [19] and in [17]. Besides, the AC50 in [3] is 14.1 µM (active); in test [6], 27.6 µM (active); in test [7], 40.4 µM (active); in test [9] it was 5.11 µM (active); in [12], 14.3 µM (active); in test [14] it was 28.5 µM (active). Moreover, in test [16], the AC50 is 30 µM (active).
